About 3,700 (7%) of roughly 53,000 sequences were called active. This is one part of a sample in which actives are shown more often than they occur. Unmarked numbers belong to inactive results.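 The calls were made as follows: active = gene knockdowns whose robust z-score for IL-1 alpha signal is at least 2 or at most -2, so actives lie on both sides; inactive = the rest.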
Assay: Components of the Cytosolic LPS Sensing Pathway: Gene Identification via Genome-wide siRNA Screen;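 also: robust z of the log signal after scaling to non-targeting control siRNA wells of the plate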
Settings: RAW264.7 macrophages, IL-1a HTRF, actives lie on both sides, screened at 100 nM (by protocol), cells primed 5 h with Pam3CSK4 first
Outline: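 Knockdown: 100 nM siRNA, 48h, RAW264.7. Stimulation: Pam3CSK4 5 h, then LipidA via TransIT-TKO 24 h. Output: supernatant IL-1a HTRF, negative-control-normalized, log robust z-score; viability by CellTiter-Glo.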

In the case of GUCAUCAUGAACCAAGAGATT against Olfr713, the z-score is reported as -2.18 (active).
In the case of GGAAAACCAGCACAAUUUATT against Cadm1, the z-score is reported as 2.49 (active).
For CCAUGGGAUAUGAUUUACATT against Phf11a, the z-score was 3.49 (active).
For CGCUAUGAGGCAGCUAAUUTT against Psma6, the z-score was -2.27 (active).
In the case of CCUACCUUCAUUCGCUUCGTT against Cpz, the z-score is reported as 2.61 (active).
For GGAGUGUUUUGCAGUUUUATT against Dcstamp, the z-score was 4.39 (active).
For GGUAACAAACUACAUUUGCTT against Pcdhb16, the z-score was 2.7 (active).
With GCCUAAGGGAGACUCUUUGTT against Ano7 the z-score was -2.02 (active).
For GGCGAAUGCGCUUCUGAUATT against BC053393, the z-score was 2.29 (active).
In the case of GGCACACAGUUUUGUACAUTT against Nfat5, the z-score is reported as 2.25 (active).
With GGAAGUUCCACCAUACCUCTT against Cypt4 the z-score was -2.5 (active).
For GCAUCAUUGUCAAUCAUAUTT against Olfr578, the z-score was -2.25 (active).
With GGACUACCAAUACGAACUGTT against Il23a the z-score was 2.22 (active).
With GGUGUUGGAUCAUGAUGUUTT against Nf2 the z-score was -2.14 (active).
With GGCAUCAAAGACAAUACAATT against Vmn1r15 the z-score was 3.19 (active).
For GGCGUGUGCAAGAAAAUCGTT against Cacng3, the z-score was 2.53 (active).
With GCCUGUUCGGGAAUCUUACTT against Olfr297 the z-score was 2.42 (active).
In the case of GGCGGAAAUCUUGAGCAAATT against Slc28a2, the z-score is reported as 4.39 (active).
With GGCGGAGUUCUCAAGACUUTT against Nudt18 the z-score was 3.55 (active).
With CGGUAUAGUAGAUACUUAATT against Picalm the z-score was 2.01 (active).
With CCCUCAAGGCUGAUAAACATT against Il17b the z-score was -2.26 (active).
In the case of GGCUACAUGAGCUGGAGAATT against Insr, the z-score is reported as 2.71 (active).
For GCUCAAACGAAAUGAUUCATT against Gys2, the z-score was 2.01 (active).
For GGAUGAUGCCCGAAAGAACTT against Zfp536, the z-score was -4.55 (active).
In the case of GGAGAUUCAGAAGAUCCUCTT against Isoc2b, the z-score is reported as 2.49 (active).
With GGCAGAGAAAUGGGCAAUGTT against Hcar1 the z-score was 2.12 (active).

Point of comparison: GGAUGGAGCUACUGAAAUUTT against Dera, z-score 0.39. Against it:
- CCAUCUACAAACUUUGGCCTT against Sacs — higher, 0.669
- GGUACUGACGCAUCUGAGGTT against Spata5l1 — higher, 1.53
- GACAAGCAAUAAAGAAAGATT against Lce1l — lower, -1.45
- GGAAGGUCAAGUCUUUUCUTT against Tesk1 — higher, 1.46
- GGGAAUUUCAGGCUAUAUUTT against Taf2 — higher, 1.13
- CGAUGUGGACGAGAAGCUATT against Asap2 — lower, -0.702
- CCCAUACUAAAAUUGUUGATT against Adam29 — lower, 0.253
- CCCAAUCAGCAUUUGCUCUTT against H2-M10.3 — lower, 0.104
- CCAGAUCAUCGUGCAGAAUTT against E4f1 — higher, 0.557
- GCCACUGGUUCCAAUCGUCTT against Ncs1 — lower, -0.354
- CCGAAGCAUUUUCCCAUCUTT against Slc22a20 — lower, -0.293
- CCUGAUCCUCAGUUUGGUGTT against Prl — lower, 0.129
- CGAGAAUUCCUUGCUCUAATT against Mgat4a — lower, 0.194
- GCGCGACCUUCGAAUGUAATT against Rnf5 — lower, -0.834
- GGAUAUGGUUAAAGCCAAATT against Zg16 — lower, -0.172
- GGGAUGUGUCCUGACUUUUTT against Zfp941 — lower, -0.402
- CCCAACUUAAAAGUACGUUTT against Hdac5 — higher, 0.83
- GGUUCAAAAGUCGAGCGAATT against Nudt9 — lower, -0.137
- GGAAGUGAUUCUGCUAUGUTT against Cenpn — lower, -1.69
- GGAAAGCAUGAGUUAAUAATT against Slain2 — higher, 1.38
- GGGAAUAUCACAGGUGCCATT against Axl — lower, -0.737
- GGCUCUAAAUUUUUUGUUCTT against Derl1 — higher, 0.532
- UGAGGAGAGUUUCCGAGUGTT against H2-Q6 — lower, -0.0985
- GCUAGUCUUAUGGACCAGATT against Eaf2 — lower, -0.764
- GGAAGAGCAUAAAAUGUCATT against Trps1 — lower, -0.695
- GGACAAGAAGAAAGAAAAGTT against Tmbim6 — lower, -1.07
- GGCGACAGCGUAAAAGUACTT against Lyst — lower, -0.347
- GGAAAAAAAACACUGACUGTT against Hoxa5 — higher, 1.05
- GGCUCAAGGCUGAGUUUCATT against En2 — higher, 0.704
- GGCCUGGAGGACUUUAUAATT against Cyp2a4 — lower, -1.13
- GGCUAGCUACACAGUCUCATT against Plscr2 — lower, 0.376
- CCGAAGGACAGUGUUUAUUTT against Mfsd11 — lower, 0.212
- GCCUGCUAUUUAAUUCAUATT against Fam168a — lower, -0.671
- GGUCCAGUGAAAUAAUAUCTT against Orc3 — higher, 0.774
- GCAUAAAUUUCAAGAGCGCTT against Gigyf1 — lower, -0.243
- CGUAAGAUCAACGAGAGAUTT against Ncaph2 — lower, -0.756
- GGGAAAGACUGGAAAUCUUTT against Tmod3 — higher, 0.515
- GGAGAUCGAAAAGAAUUUCTT against Mx2 — higher, 1.17
- GGAGGAAGAACUGUCUUUGTT against Wasf1 — lower, 0.221
- GCCCUUCAAAAGGAGCAGUTT against Cap1 — higher, 1.86
- GGACCAGCUGGACAAAAGATT against Zbtb18 — lower, 0.131
- GGUCAAAUCACUGAGUUUUTT against 9530080O11Rik — higher, 1.74
- GGUUGUCAUUCUUAUCCUUTT against Mageb1 — higher, 0.57
- GGGAAUGCUUAUGUAGGCATT against Aldh3b1 — lower, -1.03
- GGCGGUUAGACAUUAUGGATT against Plac9a — higher, 1.25
- GGAUGAGUUGUCAUUGAUATT against Nck1 — higher, 0.998
- CCUGUAGGGCUUUUUGAAATT against Mex3a — higher, 0.843
- GGUGUUUUUGUCCAGGUCATT against Kcnk3 — lower, -0.618
- GCAAGACAAGUUCUACGAUTT against Csad — higher, 1.83
- GCAUUCAGUUGGGACAGUATT against Hsh2d — higher, 0.443
- CGCAGAGGUUUUACUUUAATT against Mycbpap — higher, 1.52
- GCGAAGACGGAAGCAUAUUTT against Emc8 — lower, 0.12
- GGAGCUUAUCAACUACUAUTT against Cltc — lower, -0.181
- GGAGAGAAACUGCGUGUAATT against Sla — higher, 1.46
- GGCAGAAAUCCAUCAGAGATT against Rtkn2 — lower, -0.349
- GCCGUACUUCGUCAAGCUATT against Ung — higher, 0.395
- GGCAUCUAGGAGAACCUCATT against Insig2 — lower, -1.01
- CGAGAAUUACAGACACUUGTT against Noc4l — higher, 0.962
- GGCAAAAAGGCAGUAGCCATT against Ncl — higher, 0.644
- GGAACUGGAUCAAGAAUUUTT against Hhat — lower, 0.0393
- CGGACAUAGUCCAUCAUUCTT against Aig1 — higher, 1.47
- CCCACCUUCCAAAAGGAUCTT against 5031434C07Rik — lower, -0.882
- GGUGAAAUGGAUCGUCCUCTT against Nme8 — lower, -0.926
- GGAUGGUCUGCUAUUACAUTT against Phf7 — higher, 0.832
- GCCGCUAACUAAAGUCAAATT against Aloxe3 — higher, 1.15
- GGAGAUUGGCUUCCAGAAATT against Slc38a7 — higher, 0.494
- GCAACACAUUUGAACCACUTT against Usp15 — lower, -1.79
- CCACGAGGAGCUCAUUUUCTT against Dhfr — lower, 0.385
- GGCCAAAGGCAUCAGGCAUTT against Gsto2 — lower, -1.7
- GCCGCACGUUUUUGAGUUGTT against Islr2 — lower, -0.554
- CCGAAAUUUUGAGUACUGUTT against Vmn1r67 — lower, 0.285
- CCACUUAAAAUUCAUUCCUTT against Arl6ip1 — lower, -0.21
- GGAGAAGACACAGAGAACCTT against Pkd2l1 — higher, 0.645
- GGGCAUGGGAUUUAAUUCUTT against Dnajc11 — higher, 1.54
- CGCUAUGGUUUCUCAGCUUTT against Myh4 — lower, -0.02
- GCUCUCACCUUCAUUUGAATT against Tmem174 — lower, -1.37
- GGAAAUAAUGUUACUGACATT against Zfp445 — lower, -0.178
- GGCAUCAAUAGGAAGAUGCTT against Rgs19 — lower, 0.182
- GCAUUUAGGUCUGAUAAAGTT against Gpr61 — lower, 0.00391
- CCGACUGUUAAAGUGGUGUTT against Arih1 — higher, 0.608
- GUUUUACAAAUUCCUCCAUTT against Olfr1447 — lower, 0.345
- CCAGUUUUCGACACAAUUCTT against Cma1 — higher, 0.645

Source: PubChem BioAssay AID1508600 (Functional Genomics Laboratory (NCATS/FGL), 2020)
